Results taken from PubChem BioAssay (NCATS).
Inconclusive results are not listed. A call without a number means that no potency is given here. Unmarked numbers belong to inactive results. The source made the active and inactive calls. The call rests on the fitted dose curve; in most records, active means well fitted curve in the direction sought with a large enough effect; inconclusive means small, poorly fitted or top-dose-only effect, or another doubt; inactive means no such curve, though single readings can be large; an effect the other way counts as inactive or inconclusive. Peptide text beside a SMILES is read from it.

How the values were obtained:
[1] = target: Cellular tumor antigen p53 (Homo sapiens) (UniProt P04637); assay: Primary qHTS for small molecule compounds that upregulate eGFP-tagged delta133p53alpha (in N-terminal) cells. (AID 2060322); conditions: NCI-H358 eGFP-delta133p53alpha fluorescence, 24 h; activation: hits give high values; further: nearly all actives have a fitted effect of over 75% in size; further: potency means the concentration at half of the fitted maximal effect; on activation: series mostly up to about 56 µM
Procedure, shortened: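 NCI-H358 cells pre-induced 24 h with 10 ng/ml doxycycline to express N-terminal eGFP-delta133p53alpha, then dosed 24 h at 37C without doxycycline; fixed, Hoechst-stained, GFP intensity by laser scanning cytometry, normalized to DMSO (0%) and 57.5 uM 5-azacytidine (100%).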

[2] = target: Aldehyde dehydrogenase, mitochondrial (Homo sapiens) (UniProt P05091); assay: qHTS for Inhibitors of the Aldehyde Dehydrogenase Family (ALDH2) Primary screen (AID 2061308); further: nearly all actives have a fitted effect of over 55% in size
[3] = target: Retinaldehyde dehydrogenase 3 (Homo sapiens) (UniProt P47895); assay: qHTS for Inhibitors of the Aldehyde Dehydrogenase Family (ALDH1A3) Primary screen (AID 2061315)

Chain of Cellular tumor antigen p53 (Homo sapiens) (P04637 whole entry, looked up): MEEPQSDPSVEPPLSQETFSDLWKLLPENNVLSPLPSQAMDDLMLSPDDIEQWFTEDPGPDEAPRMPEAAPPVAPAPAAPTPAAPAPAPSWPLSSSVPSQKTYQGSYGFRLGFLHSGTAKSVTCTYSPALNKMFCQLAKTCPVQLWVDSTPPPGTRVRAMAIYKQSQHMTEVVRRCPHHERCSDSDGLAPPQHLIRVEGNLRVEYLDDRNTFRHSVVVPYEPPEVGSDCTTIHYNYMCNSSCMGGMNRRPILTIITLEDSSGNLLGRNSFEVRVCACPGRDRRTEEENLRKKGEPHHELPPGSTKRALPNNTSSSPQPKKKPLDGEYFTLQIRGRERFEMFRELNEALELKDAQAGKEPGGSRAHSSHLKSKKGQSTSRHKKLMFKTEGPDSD

| Compound | activation [1] | Potency [2] | Potency [3] | Potency [1] | activity change, negative = inhibition [2] | activity change, negative = inhibition [3] |
| --- | --- | --- | --- | --- | --- | --- |
| C/C=C(\C)C(=O)OC[C@H]1O[C@H](O[C@H]2O[C@H](CO)[C@@H](OC(=O)/C(C)=C/C)[C@H](O)[C@H]2O[C@@H]2O[C@H](CO)[C@@H](O)[C@H](O)[C@H]2O)[C@H](O[C@@H]2O[C@H](CO)[C@@H](O)[C@H](O)[C@H]2O)[C@@H](O)[C@@H]1O | -4.46% | inactive | inactive | – | – | – |
| COc1cc(CCC2=NN=C(NC(=O)c3ccc(N4C[C@@H](C)N[C@@H](C)C4)cc3)C2)cc(OC)c1 | -0.333% | inactive | inactive | – | – | – |
| O=C(O)CC/C=C\C[C@H]1CO[C@@H](c2ccccc2Cl)O[C@H]1c1ccccc1O | -9.67% | inactive | inactive | – | – | – |
| O=C(O)CCc1cc2ccoc2cc1O[C@@H]1O[C@H](CO[C@@H]2OC[C@](O)(CO)[C@H]2O)[C@@H](O)[C@H](O)[C@H]1O | -11.5% | inactive | inactive | – | – | – |
| C/C=C/C=C/C(O)=C1\C(O)=C(C)C(=O)[C@@]2(C)OC(=O)[C@@](C)(NC(=O)/C=C/C(=O)O)[C@@H]12 | 10.7% | inactive | inactive | – | – | – |
| COC(=O)C1=C[C@@H](O)[C@@H](O)[C@H](O[C@@H]2O[C@H](COC(=O)/C=C/c3ccccc3)[C@@H](O)[C@H](O)[C@H]2O)C1 | -3.05% | inactive | inactive | – | – | – |
| O=C(O[C@H]1[C@@H]2C=CO[C@@H](O[C@@H]3O[C@H](CO)[C@@H](O)[C@H](O)[C@H]3O)[C@@H]2[C@@]2(CO)O[C@@H]12)c1ccc(O)cc1 | 4.58% | inactive | inactive | – | – | – |
| CC(=O)OCC(=O)[C@@]12O[C@@H]1C[C@H]1[C@@H]3CC=C4C[C@@H](O)CC[C@]4(C)[C@H]3CC[C@@]12C | 29% | inactive | inactive | – | – | – |
| CC1=C2CC(O)(C(C)(C)O)C(O[C@@H]3O[C@H](CO)[C@@H](O)[C@H](O)[C@H]3O)CC(C)C2CC1=O (stereo not given in full) | -3.05% | inactive | inactive | – | – | – |
| CO[C@@]12CC3[C@@H]([C@@H](O)[C@@H](OC(C)=O)C4[C@](C)(COC(C)=O)CCC[C@]34C)[C@@H](C)C1=CC(=O)O2 (stereo not given in full) | -3.05% | inactive | inactive | – | – | – |
| CC1(C)CC[C@]2(C(=O)O[C@@H]3O[C@H](CO)[C@@H](O)[C@H](O)[C@H]3O)CC[C@]3(C)C(=CCC4[C@@]5(C)CC[C@H](O[C@@H]6O[C@H](C(=O)O)[C@H](O)[C@H](O)[C@H]6O)C(C)(C)C5CC[C@]43C)[C@@H]2C1 (stereo not given in full) | -2.68% | inactive | inactive | – | – | – |
| CC1(C)CCCC2(C)c3c4c(c(=O)oc(=O)c3=CCC12)=CCC1C(C)(C)CCCC41C (stereo not given) | -8.04% | inactive | inactive | – | – | – |
| CC(C)=CC1C[C@](C)(O)[C@@H]2[C@H]3CCC4[C@@]5(C)CC[C@H](O[C@@H]6OC[C@H](O)[C@H](O[C@@H]7O[C@H](CO[C@@H]8O[C@H](CO)[C@@H](O)[C@H](O)[C@H]8O)[C@@H](O)[C@H](O)[C@H]7O)[C@H]6O[C@@H]6O[C@@H](C)[C@H](O)[C@@H](O)[C@H]6O)C(C)(C)[C@@H]5CC[C@@]4(C)[C@@]34CO[C@@]2(C4)O1 (stereo not given in full) | -4.46% | inactive | inactive | – | – | – |
| OC[C@@]1(O)CO[C@H](OC[C@H]2O[C@@H](OC(CCCCc3ccc(O)cc3)CCc3ccc(O)cc3)[C@H](O)[C@@H](O)[C@@H]2O)[C@@H]1O (stereo not given in full) | -1.53% | inactive | inactive | – | – | – |
| Cc1ccc(S(=O)(=O)N2CCC[C@H]2c2ccc(F)cc2)cc1 | 8.93% | inactive | inactive | – | – | – |
| CC(=O)C1CCC(=O)N1Cc1ccccc1 (stereo not given) | -13.7% | inactive | inactive | – | – | – |
| CC1=C2CC(C)(C)CC2C(O)C2=C(C1)C(=O)OC2O (stereo not given) | -7.14% | inactive | inactive | – | – | – |
| CCC1OC(=O)C(C)CC(C)C(=O)/C(C)=C/C(C)C(=O)/C=C/C1(C)O (stereo not given) | 3.05% | inactive | inactive | – | – | – |
| C/C=C(\C)C(=O)OC[C@H]1O[C@@H](O[C@H]2[C@@H](O[C@H]3O[C@H](CO)[C@@H](O)[C@H](O)[C@H]3O[C@@H]3O[C@H](CO)[C@@H](O)[C@H](O)[C@H]3O)O[C@H](COC(=O)/C(C)=C/C)[C@@H](O)[C@@H]2O)[C@H](O)[C@@H](O)[C@@H]1O | -8.4% | inactive | inactive | – | – | – |
| CC(C)C[C@H](CC(=O)NO)C(=O)N[C@@H](Cc1ccc2ccccc2c1)C(=O)N[C@@H](C)C(=O)NCCN | -11.7% | inactive | inactive | – | – | – |
| C[C@H]1CC[C@@]2(OC1)O[C@H]1CC3C4CC[C@H]5C[C@@H](O[C@@H]6O[C@H](CO)[C@H](O[C@@H]7O[C@H](CO)[C@@H](O)[C@H](O[C@@H]8OC[C@@H](O)[C@H](O)[C@H]8O)[C@H]7O[C@@H]7O[C@H](CO)[C@@H](O)[C@H](O)[C@H]7O)[C@H](O)[C@H]6O)[C@H](O)C[C@]5(C)C4=CC(=O)[C@]3(C)[C@H]1[C@@H]2C (stereo not given in full) | 6.11% | inactive | inactive | – | – | – |
| Cc1nc(NC(=O)N2CCCC2C(N)=O)sc1-c1csc(C(C)(C)C)n1 (stereo not given) | 16.1% | inactive | inactive | – | – | – |
| COc1cc(O)cc(C)c1C(=O)OC1C(CO)OC(OC2C(O)C(O)C(O)C(O)C2O)C(O)C1O (stereo not given) | -29% | inactive | inactive | – | – | – |

| Compound | activation [1] | Potency [2] | Potency [3] | Potency [1] | activity change, negative = inhibition [2] | activity change, negative = inhibition [3] |
| --- | --- | --- | --- | --- | --- | --- |
| CC1(C)CC[C@]2(C(=O)O)CC[C@]3(C)C(=CCC4[C@@]5(C)CC[C@H](O[C@@H]6O[C@H](C(=O)O)[C@@H](O)[C@H](O)[C@H]6O)C(C)(C)C5CC[C@]43C)C2C1 (stereo not given in full) | 11.5% | inactive | inactive | – | – | – |
| Nc1nc(NC2CC2)cc(-c2cccc(Cl)c2Cl)n1 | – | inactive | inactive | 6.01 µM (active) | – | – |
| COc1cc([C@H]2OC[C@@H]3[C@@H](c4ccc(O[C@@H]5O[C@H](CO)[C@@H](O)[C@H](O)[C@H]5O)c(OC)c4)OC[C@]23O)ccc1O | 3.57% | inactive | inactive | – | – | – |
| CNC(C)C(=O)NC(C(=O)N1CCCC1C(=O)Nc1cccc2ncccc12)C(C)C (stereo not given) | -21% | inactive | inactive | – | – | – |
| CC(=O)OCC1OC(OC2COC(OC3COC(OC4C(OC5C(CO)OC(OC6CCC7(C)C(CCC8(C)C7CC=C7C9CC(C)(C)CCC9(C(=O)OC9OC(CO)C(O)C(O)C9OC9OCC(OC%10OCC(O)(CO)C%10O)C(O)C9O)C(O)CC78C)C6(C)C)C(O)C5O)OCC(O)C4O)C(O)C3O)C(O)C2O)C(OC(=O)/C=C/c2ccccc2)C(O)C1OC(C)=O (stereo not given) | 11.5% | – | – | – | 6.5% [at 11.2 µM] | -8.22% [at 11.2 µM] |
| C/C=C1/[C@H](O[C@@H]2O[C@H](CO)[C@@H](O)[C@H](O)[C@H]2O)OC=C2C(=O)O[C@@H]3C[C@@H](C(C)CO)[C@H](COC(=O)C[C@H]21)[C@H]3C (stereo not given in full) | -3.57% | inactive | inactive | – | – | – |
| C=C1CCC2C(C)(C)CC(O)CC2(C)C1CCC(C)CC(=O)O (stereo not given) | 2.68% | inactive | inactive | – | – | – |
| C[C@]12CC/C(=N\OCC(=O)O)C=C1CC[C@@H]1[C@@H]2[C@@H](O)C[C@@]2(C)[C@H]1CC[C@]2(O)C(=O)CO | 5.67% | inactive | inactive | – | – | – |
| C=C[C@@]1(C)CCC2=C([C@H]1OC(C)=O)[C@H](OC(C)=O)CC1[C@](C)(C(=O)OC)CC[C@H](OC(C)=O)[C@]21C (stereo not given in full) | 15.2% | inactive | inactive | – | – | – |
| O=C(OCc1ccccc1O[C@@H]1O[C@H](CO)[C@@H](O)[C@H](O)[C@H]1O)C1(O)C=CCCC1O (stereo not given in full) | -2.29% | inactive | inactive | – | – | – |
| C=C1CCC2C(C)(C(=O)O)CCCC2(C)C1CCC1=CCOC1=O (stereo not given) | 31.2% | inactive | inactive | – | – | – |
| C[C@@H]1C[C@H](O[C@@H]2O[C@H](CO[C@@H]3OC[C@](O)(CO)[C@H]3O)[C@@H](O)[C@H](O)[C@H]2O)CC(C)(C)[C@H]1/C=C/[C@@H](C)O | -29.5% | inactive | inactive | – | – | – |
| Cc1ccc(S(=O)(=O)NCc2ccc(C(=O)NCCN(Cc3ccccc3)C(C)C)cc2)cc1 | 3.67% | inactive | inactive | – | – | – |
| CN(C)C(=O)C(=O)c1cn(C)c2cc(Cl)c(C(=O)N3CCC(Cc4ccc(F)cc4)CC3)cc12 | -10.7% | inactive | inactive | – | – | – |
| CC(=O)O[C@@]1(C)C[C@@H](O)[C@]2(O)C=CO[C@@H](O[C@@H]3O[C@H](CO)[C@@H](O)[C@H](O)[C@H]3O)[C@@H]21 | -14.5% | inactive | inactive | – | – | – |
| COc1ccc(-c2ccccc2)cc1NS(=O)(=O)c1cc(Cl)cc(Cl)c1O | -8.33% | inactive | inactive | – | – | – |
| Fc1ccc(N2CCCCC2)c(NC(=S)c2ccncc2)c1 | -8.04% | inactive | inactive | – | – | – |
| C/C(=C\C(=O)C[C@@]12C(=O)O[C@]3(C)CC[C@H]1C[C@H]23)C(N)=O | 9.92% | inactive | inactive | – | – | – |
| CCC(C)C(=O)OC1CC(C)C=C2C=CC(C)C(CCC(O)CC(O)CC(=O)O)C21 (stereo not given) | -1.53% | inactive | inactive | – | – | – |
| CC(C)C1NC(=O)CNC(=O)C2CCCN2C(=O)C(Cc2c[nH]c3ccccc23)NC(=O)CNC(=O)C(Cc2ccc(O)cc2)NC(=O)CNC1=O (stereo not given) (cyclo(GVGYGWP); configuration not given here) | -6.25% | inactive | inactive | – | – | – |
| CC1CCCC(SCC(O)C(=O)O)CC(=O)c2c(O)cc(O)cc2CC(=O)O1 (stereo not given) | -1.53% | inactive | inactive | – | – | – |
| CC(=O)NC1CC(=O)C23C(=O)NC(Cc4c[nH]c5ccccc45)C2C(C)=C(C)C(O)C3/C=C/CC(C)/C=C(/C)C(O)C1O (stereo not given) | 8.93% | inactive | inactive | – | – | – |
